Only some compounds are listed: those with a hit (about 4% of all), similar ones and a draw of the others.
esBAF inh: SWI/SNF esBAF complex inhibition; reporter increase, % at 12.5 µM; AID 602393; mouse ES cells, Bmi1-luciferase knock-in reporter, 24 h; 100% = twice the neutral-well signal; hit rate 2% among 350,000; in the data active means activation above about 40%; inconclusive means no clear call, values can overlap the other calls;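 further: 0% = median of the plate's neutral control wells and 100% = double that signal; a rise in the Bmi1 reporter signal indicates esBAF inhibition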
Wnt bcat act: activates Wnt/beta-catenin signaling in a reporter cell assay; activator, plate reader; activation, % at 9.35 µM; hit rate 1.2% among 300,000; in the data active means activation above about 30%, passing the limit was not always enough; inconclusive means no clear call, values can overlap the other calls;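 further: 0% = neutral control wells and 100% = positive control wells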
MITF TRPM1 inh: reduces MITF-dependent TRPM1 promoter luciferase signal; hit rate 0.83% among 330,000; SK-MEL-5 TRPM1 promoter luciferase, 24 h; AID 488899; inhibition, % at 12.5 µM;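 active means mean inhibition across replicates of 60% or more, whatever share of single replicates reaches that level; inconclusive means some that reach 60%, reason not given; inactive means mean inhibition across replicates below 60%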
MITF act: activators of MITF-driven TRPM1 promoter activity in SK-MEL-5 cells; SK-MEL-5 TRPM1-promoter luciferase, 24 h; % of positive control, neutral wells = 0; activation, % at 12.5 µM; hit rate 0.75% among 300,000; AID 588334;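 active means mean activation of at least 80% with every replicate also reaching 80%; inconclusive means mean reaches 80% but some replicate falls short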;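 further: 0% = neutral control wells and 100% = parthenolide positive control wells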
PAX8 reporter: PAX8 transcriptional activity inhibition. inhibition, % at 12.6 µM. RMG-I TPO-luciferase reporter, SteadyGlo, 24 h. hit rate 1.2% among 360,000. AID 652154;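 active means mean replicate inhibition at least 60% with every replicate also reaching 60%; inconclusive means only one of the two criteria is met; inactive means mean below 60% and not all replicates reaching 60%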;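 further: luciferase light reporting Pax8 driven TPO promoter activity; plate controls were median of neutral control wells for no effect and mitoxantrone controls for full effect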
EWS-Fli inh: blocks EWS/Fli oncoprotein-driven transcription | A673 NR0B1-luciferase reporter, viability-normalised | inhibition, % at 12.6 µM | hit rate 0.67% among 350,000;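 active means mean inhibition of at least 50% after viability correction, with every replicate also passing that limit; inconclusive means mean reaches 50% but only one of two replicates passes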;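 further: firefly luciferase signal divided by Alamar Blue viability fluorescence both relative to DMSO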
Active calls of the source: *; ? = inconclusive; nt = no result given.

SMILES	esBAF inh	Wnt bcat act	MITF TRPM1 inh	MITF act	PAX8 reporter	EWS-Fli inh
Nc1ccc(-c2nc3ccc(N)cc3[nH]2)cc1	nt	6	4	-2	45	2
Cn1c(=N)n(CC(=O)O)c2ccccc21	-2	nt	1	-7	nt	nt
Nc1ccccc1-n1cccc1	nt	62*	23	nt	3	10
O=C(NCc1ccccc1)c1cccc(COc2ccccc2Cl)c1	45*	-1	-33	41	-99	nt
C[n+]1ccccc1/C=C/c1ccc(F)c(F)c1	1	-2	6	nt	1	5
CCCN1[C@H](C(=O)OC)[C@@H](CO)[C@@H]2Cn3c(ccc(-c4cccc(C(=O)N(C)C)c4)c3=O)[C@@H]21	nt	nt	nt	nt	nt	-4
CCC(C)C(=O)N1CCc2cc(-c3csc(N)n3)ccc21 (centres undefined)	53*	nt	-71	68	nt	nt
N=c1n(CC(=O)c2ccc(Br)cc2)c2ccccc2n1Cc1ccccc1	-4	6	90*	-89	-24	-3
COc1ccc([Si](C)(C)[C@H]2[C@H](CCO)O[C@@]3(C(=O)N(Cc4ccc(N5CCOC5=O)cc4)c4ccccc43)[C@@H]2C)cc1	nt	nt	nt	nt	107*	24
COc1ccc2c3c([nH]c2c1)[C@@H](CO)N(C(=O)NC(C)C)CC31CCN(Cc2ccccc2)CC1	nt	nt	nt	nt	nt	-5
C[C@@H]1CCCCO[C@H](CN(C)Cc2ccc(Cl)c(Cl)c2)[C@@H](C)CN([C@@H](C)CO)C(=O)c2cc(NC(=O)Cc3ccccc3)ccc2O1	-5	nt	nt	nt	96*	-2
Cc1cc(-c2csc(NC(=O)c3ccc(C#N)cc3)n2)c(C)n1Cc1ccco1	nt	-4	13	-10	121*	-3
COc1ccc(C2=Nn3c(nnc3-c3ccccc3F)SC2)cc1OC1CCOC1 (centres undefined)	-19	1	27	-24	-13	60*
COc1cc(/C=C/C(=O)c2ccc3c(c2)OCCO3)cc(Br)c1OCC(=O)N(C)C	-11	10	93*	-92	7	61*
Cc1ccc(/C=C/C(=O)Nc2nc3ccccc3[nH]2)cc1	nt	28	-102	107*	-109	nt
CO[C@H]1CN(C)C(=O)c2cc(NC(=O)Nc3cccc(Cl)c3)ccc2OC[C@H](C)N(C)C[C@@H]1C	-31	nt	nt	nt	nt	-5
N#Cc1cccc(-c2ccc3c(c2)[C@@H]2[C@@H](CCN2C(=O)C2CCCCC2)[C@@H](CO)N3)c1	-2	nt	nt	nt	75*	13
OC[C@H]1[C@@H](c2ccc(C#Cc3cccnc3)cc2)[C@H]2CN(Cc3ccccc3F)CCCCN21	3	nt	nt	nt	-2	25
CO[C@H](CN(C)S(=O)(=O)c1cccc(Cl)c1)[C@@H](C)CN(C(=O)Nc1ccccc1F)[C@H](C)CO	15	nt	nt	nt	nt	-11
c1ccc(Cn2ccnc2C2OCCO2)cc1	nt	-7	nt	nt	23	1
C[C@@H]1CN([C@H](C)CO)C(=O)c2cc(NC(=O)Cn3cnnn3)ccc2O[C@H]1CN(C)C(=O)Nc1ccc(F)cc1	2	nt	nt	nt	9	-5
CCCCNc1cc(NC(C)=O)cc2cc(OC)c(OC)cc12	47*	nt	3	-4	nt	nt
CNC(=O)CSc1nc2nn(-c3ccccc3)c(=O)c-2c2n1CCCCC2	-3	1	-5	5	nt	20
COc1ccc2oc(C(=O)Nc3ccccn3)c(C)c2c1	-49	43*	11	-8	-160	nt
CC=Cc1ccc2n(c1=O)C[C@H]1[C@H](CO)[C@@H](C(=O)NCC3CC3)[C@@H]2N1Cc1ccccc1OC (mixture of isomers)	-3	nt	nt	nt	nt	-7
SMILES	esBAF inh	Wnt bcat act	MITF TRPM1 inh	MITF act	PAX8 reporter	EWS-Fli inh
C[C@H]1CN([C@@H](C)CO)C(=O)Cc2cc(NC(=O)Nc3ccc(C(F)(F)F)cc3)ccc2O[C@H]1CN(C)S(=O)(=O)c1ccc(Cl)cc1	1	nt	nt	nt	nt	57*
COc1cc(-c2noc(C)c2/C=C/c2ccc(N)cc2)cc(OC)c1OC	-15	-21	63*	-60	79*	57*
CCC(=O)N1CC2(C1)CN(C(=O)Nc1ccccc1F)[C@H](CO)c1c2c2ccc(OC)cc2n1C	nt	nt	nt	nt	nt	-8
Cc1noc(C)c1S(=O)(=O)N(C)C[C@@H]1OCCCC[C@@H](C)Oc2ccc(NC(=O)Nc3ccc4c(c3)OCO4)cc2C(=O)N([C@H](C)CO)C[C@@H]1C	1	nt	nt	nt	6	-5
O=C1c2ccccc2C(=O)N1CCCCCCc1ccccc1	-5	1	1	0	-14	-8
Clc1ccc(-c2nc(-c3ccncc3)no2)c(Cl)c1	nt	60*	-76	nt	-185	-56
Cc1ccc([N+](=O)[O-])cc1N=Nc1c(-c2ccc([N+](=O)[O-])cc2)[nH]n(C(N)=S)c1=O	-47	nt	64*	-61	nt	nt
COc1ccc(C(=O)OCC[N+]2(C)CCOCC2)cc1	5	0	4	-1	-24	-5
CCOc1ccc(Cl)cc1C1=CC(=O)C[C@H](c2ccc(OC)cc2)C1	-5	-15	19	-15	22	60*
O=C(Nc1ccccc1Cl)c1ccc2c(=O)n3c(nc2c1)CCC3	16	51*	-71	71	-92	-41
CO[C@H]1CN(C)C(=O)c2cc(NC(=O)c3ccc(F)cc3)ccc2OC[C@H](C)N(C(=O)CN(C)C)C[C@@H]1C	-1	nt	nt	nt	-10	-6
CCOC(=O)C1CCN(CCC(=O)Nc2ccc(C)c(C)c2)CC1	nt	46*	-6	10	-13	5
CCCN(C)C[C@H]1Oc2cc(C3=CCCC3)ccc2S(=O)(=O)N([C@@H](C)CO)C[C@@H]1C	nt	nt	nt	nt	nt	11
CC1=C(C(=O)Nc2ccccn2)C(c2ccc(Cl)cc2)NC(=S)N1 (centres undefined)	44*	2	-36	38	-82	-89
COc1ccc(NC(=O)c2cc3ccccc3cc2OC)cc1	28	23	-67	63	-160	-143
CO[C@H]1CN(C)C(=O)c2cc(NC(=O)Nc3cc(Cl)cc(Cl)c3)ccc2OC[C@H](C)NC[C@H]1C	0	nt	nt	nt	nt	7
O=C(NC(=S)Nc1ncccn1)c1ccc(F)cc1	62*	7	-95	101*	-95	-95
O=C(N[C@@H]1CC[C@H](CCNS(=O)(=O)c2ccc(Cl)cc2)O[C@@H]1CO)c1cccnc1	2	nt	nt	nt	7	2
COc1ccccc1C(=O)Nc1ccc2c(c1)OC[C@H](C)N(C(C)=O)C[C@H](C)[C@H](OC)CN(C)C2=O	-31	nt	nt	nt	4	10
CNc1cc(Cl)nc(SC)n1	nt	-1	3	-1	5	14
CC(=O)N(C)C[C@H]1Oc2ncc(C#Cc3ccccc3F)cc2C(=O)N([C@H](C)CO)C[C@H]1C	-8	nt	nt	nt	nt	-20
COc1cc(C(C)=O)ccc1OCc1cc(C(=O)N(C)CCC2CCCCO2)no1 (centres undefined)	51*	?	-84	?	-184	nt
C[C@@H]1CN([C@@H](C)CO)C(=O)Cc2cc(N(C)C)ccc2O[C@H]1CN(C)Cc1ccc(Oc2ccccc2)cc1	-5	nt	nt	nt	82*	-15
Cc1ccccc1/C=N/NC(=O)Cn1nnc(N)n1	-1	-1	11	-7	65*	-5
O=C(/C=C/c1ccc([N+](=O)[O-])s1)N1CCCC1	nt	2	85*	-84	?	1
